# Rows were chosen to be rich in hits. Some 1.6% of all compounds tested hit in one or more screens of this group.
# PKA-R1A act = PKA-R1A complex activation. PKA-R1A dissociation, Cy5-IP20 fluorescence polarization; scaled: DMSO 0%, 113 µM cGMP 100%. 340,000 tested, 0.083% active. activation, % at 11.4 µM. P00514+P68181. AID 504707;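 active = percent activation above the mean of all tested compounds plus 3 SD, cut at about 19% in these data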;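 note: higher means more PKAc released from R1A so a rise in polarization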
# PKA-R2B act = PKA-R2B complex activation; P22694+P31323; PKA-R2B holoenzyme dissociation, Cy5-IP20 fluorescence polarization; R2B truncated from residue 108, S112A mutant; 0% DMSO only, 100% 113 µM cGMP; activation, % at 11.4 µM; 340,000 tested, 0.079% active;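 active = activation above a cutoff set at the mean over all compounds plus 3 SD, cut at about 18% in these data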;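 note: higher means more holoenzyme dissociation and a rise in polarization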
# NRP1-CendR mod = alters CendR peptide binding to human NRP-1. O14786. FAM-RPARPAR peptide binding to NRP-1, fluorescence polarization. inhibition, % at 25 µM. 360,000 tested, 0.85% active;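 active = inhibition or corrected inhibition above about 18%, plus a signal ratio from 0.5 to 1.5, limit read from the data, passing the limit was not always enough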
# ATG4B inh = ATG4B (human) cysteine protease inhibition; ATG4B cleavage of LC3-PLA2, NBD-HPC fluorescence, 1 h; inhibition, % at 8.33 µM; 340,000 tested, 0.51% active; in the data active = inhibition above about 40%
# VLA-4 inh = inhibition in a human VLA-4 binding assay. 330,000 tested, 0.2% active. VLA-4 expressing cells, ligand binding flow cytometry. P13612. inhibition, % (about 7 µM as worked out from the volumes in the protocol)
# Target sequence (P13612 whole entry, looked up): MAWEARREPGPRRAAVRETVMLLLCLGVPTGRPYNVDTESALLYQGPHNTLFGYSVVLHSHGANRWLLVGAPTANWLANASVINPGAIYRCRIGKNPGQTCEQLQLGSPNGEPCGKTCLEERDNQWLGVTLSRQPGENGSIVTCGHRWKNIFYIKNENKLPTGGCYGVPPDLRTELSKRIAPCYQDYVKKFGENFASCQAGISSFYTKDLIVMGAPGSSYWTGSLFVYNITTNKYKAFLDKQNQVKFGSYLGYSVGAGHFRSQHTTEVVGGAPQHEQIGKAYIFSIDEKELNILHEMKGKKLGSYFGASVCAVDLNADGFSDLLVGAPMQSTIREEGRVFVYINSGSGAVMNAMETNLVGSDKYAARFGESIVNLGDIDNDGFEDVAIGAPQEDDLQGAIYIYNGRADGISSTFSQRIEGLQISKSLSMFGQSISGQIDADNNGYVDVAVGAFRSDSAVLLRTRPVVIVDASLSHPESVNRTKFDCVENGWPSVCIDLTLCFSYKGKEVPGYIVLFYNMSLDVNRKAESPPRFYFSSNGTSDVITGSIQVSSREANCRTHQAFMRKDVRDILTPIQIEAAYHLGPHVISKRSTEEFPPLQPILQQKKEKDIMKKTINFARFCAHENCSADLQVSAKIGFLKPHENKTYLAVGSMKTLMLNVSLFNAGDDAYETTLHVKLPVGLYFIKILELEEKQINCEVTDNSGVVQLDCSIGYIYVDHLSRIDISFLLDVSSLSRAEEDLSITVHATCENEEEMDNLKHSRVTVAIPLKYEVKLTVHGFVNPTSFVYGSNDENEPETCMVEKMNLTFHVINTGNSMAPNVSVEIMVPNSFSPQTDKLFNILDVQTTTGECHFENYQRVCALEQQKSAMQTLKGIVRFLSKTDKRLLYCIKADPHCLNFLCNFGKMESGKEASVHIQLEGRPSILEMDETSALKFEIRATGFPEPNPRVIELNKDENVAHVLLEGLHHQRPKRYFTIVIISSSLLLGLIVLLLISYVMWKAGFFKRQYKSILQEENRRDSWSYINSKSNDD
# ATG4B conf = confirmation of human ATG4B inhibitors. 320 tested, 92% active. inhibition, % at 8.33 µM. ATG4B protease fluorescent substrate cleavage assay. shares compounds with ATG4B inh; in the data active = inhibition above about 39%
# PLA2 ctr = PLA2 (human) inhibition in ATG4B counter-screen. shares compounds with ATG4B inh. purified PLA2, NBD-C6-HPC fluorescence, 45 min. inhibition, % at 8.33 µM. 1,600 tested, 66% active. AID 588402
# Starred values were filed as active, the others as inactive; / = not tested or not shown. Cut-off read from the data, not from the text of the source, unless noted: active = inhibition above about 50%; inactive = the rest.
SMILES,PKA-R1A act,PKA-R2B act,NRP1-CendR mod,ATG4B inh,VLA-4 inh,PLA2 ctr,others
Cc1[nH]c(=S)sc1Cc1ccc(F)cc1,5.0,6.6,19.5,40.0*,28.1,-11.8,
CCCn1c(NC(=O)c2cccc(S(=O)(=O)N3CCCC3)c2)nc2ccccc21,6.7,-6.3,-8.7,40.0,15.5,57.4*,
CCC(C)c1ccc(C(C)NC(=S)NCc2ccc(F)cc2)cc1 (stereo not drawn),-5.8,-19.0,6.7,63.0*,13.3,77.6*,
COC(=O)C[C@@H]1CC[C@@H](NC(=O)C2CCC2)[C@@H](CO)O1,/,/,-3.5,/,/,/,
O=C(NC(=S)Nc1ccc(F)c(Cl)c1)C1CC1,-1.8,0.3,3.9,0.3,3.8,/,
O=C1NC(=O)/C(=C/c2ccccc2Oc2ccc(Cl)cc2)S1,-11.9,-6.4,-10.1,48.5*,6.2,26.9,ATG4B conf=58.9*
Nc1nn(-c2ccccc2)c(N)c1N=Nc1ccccc1F,3.8,1.0,13.8,69.6*,-4.2,71.9*,
COc1ccc2c(c1)c(=O)c(C(=O)c1ccccc1)cn2Cc1ccccc1,-5.6,-0.2,-9.9,-0.6,3.1,/,
Cc1cccc(C(=O)NC(=S)NC(C)c2ccccc2)c1 (stereo not drawn),/,/,4.9,36.6,4.0,/,
O=C(CSc1nnc(COc2ccccc2)n1-c1ccccc1)c1cccs1,1.9,-3.4,-1.3,54.1*,3.0,54.6*,
O=C(c1cc(-c2ccco2)on1)N1CCCc2ccccc21,-14.6,-9.5,-27.9,62.9*,0.2,49.2,
Cc1ccc(C(=O)CC(=O)c2cc(Cl)ccc2O)cc1,-3.7,-2.3,-8.5,46.5*,7.5,47.0,ATG4B conf=71.9*
NC(=O)c1cccc(-c2ccnc3c2CC(C(=O)Nc2ccc(Cl)cc2)O3)c1 (stereo not drawn),/,/,-10.8,/,/,/,
O=C(c1cccs1)N(Cc1ccco1)c1nc(-c2ccc(F)cc2)cs1,0.6,-0.6,-9.6,42.0*,-29.3,56.3*,
COc1ccc(-c2sc3cc(OC)ccc3c2-c2ccc(OCCN3CCCCC3)cc2)cc1,/,/,9.4,/,/,/,
O=C(Nc1ccc2c(c1)OCCO2)C1c2ccccc2OCC(=O)N1Cc1ccco1 (stereo not drawn),/,/,-0.2,/,/,/,
CN(C)C(=O)CSc1nc2ccc(C(=O)c3ccccc3)cc2[nH]1,-3.0,-2.2,6.3,-6.9,5.9,/,
CCOc1cc(/C=C2\C(=O)N(c3nc(-c4ccc(Br)cc4)cs3)N=C2c2ccccc2)ccc1O,7.4,10.0,-273.5,53.5*,-166.8,46.7,ATG4B conf=66.5*
C[C@H](NC(=O)C1CCN(S(=O)(=O)c2ccccc2)CC1)C(=O)NCc1ccncc1,3.3,4.1,1.0,/,/,/,
NC(=O)c1ccc(CSc2nc3ccccc3s2)cc1,16.0,6.0,3.4,51.1*,-0.9,58.5*,
CN(C)/C=C1\NC(=S)N(c2ccc(Cl)cc2)C1=O,9.0,9.3,-11.7,-1.0,-3.0,/,
COc1ccc(NC(=O)NC[C@@H]2CC[C@@H](Cc3ccc(-c4ccccc4)cc3)O2)cc1,-4.1,-5.4,1.9,40.4*,/,74.0*,
O=C(Nc1cccc(Cl)c1N1CCCC1)c1ccc([N+](=O)[O-])o1,5.3,-14.9,6.2,2.8,5.8,/,
COC(=O)c1ccc(N2CCN(S(=O)(=O)c3ccc(C)cc3)CC2)c([N+](=O)[O-])c1,-4.6,-7.6,-0.9,-5.8,5.3,/,
O=C(/C=C/c1ccccc1)OCc1cncs1,-10.3,-0.6,0.4,-1.3,0.4,/,
SMILES,PKA-R1A act,PKA-R2B act,NRP1-CendR mod,ATG4B inh,VLA-4 inh,PLA2 ctr,others
Cc1cccc(NC(=S)NNC(=O)c2cccc([N+](=O)[O-])c2)c1,3.8,-0.8,-3.9,28.0,3.3,/,
COc1cc(OC)cc(-c2nnc(Nc3nc4c(F)cccc4s3)o2)c1,-1.1,-6.7,-8.0,56.7*,7.5,11.3,ATG4B conf=51.0*
COCCn1c(=S)[nH]c2cc(C(=O)N3CCc4ccccc43)ccc2c1=O,-1.2,-10.5,-1.9,19.1,10.1,/,
CCOc1ccc(-n2c(=S)sc3c(=O)[nH]c(SCC(=O)NC(C)CC)nc32)cc1 (stereo not drawn),3.8,0.0,1.2,-5.7,10.9,/,
Cc1ccccc1CC(=O)Nc1ccc2c(c1)c(=O)n(C)n2-c1ccccc1F,/,/,-1.8,/,/,/,
NC(=Nc1c([N+](=O)[O-])cnc2ccccc12)N1CCOCC1,/,/,4.5,/,/,/,
COc1ccccc1NS(=O)(=O)c1cccc(N=C2N=C(N)c3ccccc32)c1,-23.7,4.6,-7.7,53.7*,4.1,56.9*,
O=C(N/N=C/c1ccncc1)c1cccc(S(=O)(=O)Nc2ccc(Cl)cc2)c1,-2.8,6.3,-15.9,16.3,2.4,/,
Cc1ccc(OCc2nnc(SCC(=O)c3cccs3)n2-c2ccccc2)cc1C,6.1,-8.7,-9.3,61.9*,3.8,78.4*,
Cc1sc2nc3c(SC(C)C(=O)O)cc(C(=O)c4ccccc4O)cn3c(=O)c2c1C (stereo not drawn),0.4,-8.7,-76.3,52.1*,13.8,53.3*,
COc1ccc(C(C)(O)c2nc(-c3ccccc3C)cs2)cc1 (stereo not drawn),/,/,-4.8,/,/,/,
CC(C)(C)c1ccc(C(=O)Nc2ccccc2Cl)cc1,-4.7,-16.7,4.2,45.3*,8.9,55.4*,
CCOC(=O)c1c(C)[nH]c(C)c1C(=O)CSc1nc2ccccc2c(=O)n1-c1ccc(CC)cc1,4.7,10.6,-9.3,52.1*,25.7,66.5*,
O=C(Nc1ccccc1-c1ccccc1)NC1CC2CCCC(C1)N2Cc1ccc(F)cc1 (stereo not drawn),9.5,-6.5,6.0,72.2*,19.3,66.1*,
O=S1(=O)CCN(Cc2ccc(Cl)c(C(F)(F)F)c2)CC1,-2.2,-7.2,-2.8,-7.2,8.4,/,
CCOC(=O)c1c(C)[nH]c(C(=O)OCC(=O)Nc2cc(C)nn2-c2ccccc2)c1C,3.3,4.0,-6.4,-7.6,0.5,/,
O=C1[C@H](Cc2ccccc2)NCC=CC[C@H](c2ccc(Cl)cc2)N1Cc1ccccc1,-6.3,-7.5,-3.5,56.6*,/,69.6*,
CCOC(=O)c1ccc(NS(=O)(=O)c2ccc(SC)cc2)cc1,-6.4,-6.0,6.3,-14.1,1.8,/,
Cc1nc(SCC(=O)N2CC(=O)Nc3ccccc32)nc(C)c1C,-3.2,-5.4,12.1,0.2,3.0,/,
CC(CNC(=S)Nc1cc(F)cc(F)c1)CSc1ccc(Cl)cc1 (stereo not drawn),-13.1,-5.7,3.4,46.5*,1.7,69.5*,

# Compound activity deposited in PubChem BioAssay by several laboratories.
